# Data published in the supplement of paper PMC11417369.
# ± gives the standard deviation of the averaged measurements. Whole data set: some 25,000 sequences, median “ln(normalized median fluorescence intensity)” near 7.9, cut for the highest 2% near 11. For the sample, the highest values were picked, then their nearest neighbours and some sequences at random.
# Test system: PfAP2-I AP2 domain 3 (GST-tagged)
# Test: gcPBM binding intensity (ln(normalized median fluorescence intensity)); higher = stronger DNA binding
# In short: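 The binding buffer was 1× PBS containing 1% milk, 0.2 mg/ml BSA, 0.5% salmon testes DNA and 0.03% Triton X-100. In it, GST-tagged P. falciparum DNA-binding domains expressed in E. coli were applied for 1 h to an Agilent 4 × 180k array of primer-extended double-stranded 36-bp intergenic genomic probes plus negative controls. Binding intensity, read with Alexa488 anti-GST antibody and a 488 nm scan, is the highest Masliner-normalised natural-log median intensity across replicate spots of either probe orientation.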
row,Sequence,gcPBM binding intensity (ln)
1,TGAACTCAACAAAGGGTGCATAACAAAAATAGACGT,11.4 ± 0.23
2,ATTAATAATCGAAAGGTGCACTTTGATTTGATAACA,11.2 ± 0.3
3,TATTACATACATATCTGTACATATATTAATGCACAA [XGTACX_site3315],11.6 ± 1
4,AACCCTTTTGATTTTTCTTTTTTTTTTTTTTTAAAT [CACACA_negctrl_site1667],7.5 ± 0.69
5,AGAATATAATTTTTATGTACATATATTAAATATATT [XGTACX_site8521],7.6 ± 0.37
6,ACATACTCAAATAGCACACACATAAATAAAAATGTA [CACACA_site3864],8.42 ± 0.099
7,TATAGGTATATATAAGTGCAATATATATGTATATAC [GTGCAC_site9427],10.9 ± 0.41
8,TTAACAAATAAATGCACACATATATATAAATAATAT [CACACA_site28],9.52 ± 0.35
9,AAAATAAAATTAGTTGCATGCAACTTAAACAGAAAT [TGCATGCA_site860],8.14 ± 0.63
10,TAATAAAAAAAGTGCACACACATAATATTTATATAT [CACACA_site7548],9.7 ± 0.18
11,TGTAATAATTATTGCACGCACACAAAAACCTATAGA [CACACA_site2932],10.8 ± 0.88
12,ATATATAAATAAATAGTGCATTTTAATATTTAACGT,10 ± 0.18
13,ATTTCTTTTTTATTGAGTACATATGACCATGTTCAA [XGTACX_site5365],8.14 ± 0.38
14,TTGTTTTCTTTTTCTTTTCTTTTTCTTTTTTCTTTT [GTGCAC_negctrl_site629],7.55 ± 0.73
15,AATATATTTTTATATTGTACAAAAGAAAAAAAATAT [XGTACX_site1689],8.05 ± 0.48
16,AAAATTTATAGTATGGTGCATAAAAATATATATATA,11.4 ± 0.23
17,TTAAAGCACCCATGCACACACACAAGGGAAAAGAAA [CACACA_site4289],10.9 ± 0.92
18,TATATACTCATGCGCACACACAAGTGGGAAATTTGG [CACACA_site5056],8.35 ± 0.6
19,TTATATAATTTAATAGTGCAATTATATTAATTTTTC,9.82 ± 0.42
20,AATGCACTATTTAAAAGTACACATAAGAAAAGCATA [XGTACX_site1739],9.24 ± 0.28
21,GTAATATTAATATAATGTACAAAATGAAACATATAT [XGTACX_site6219],7.71 ± 0.57
22,GGAGAATAGTGGAAAACACACACGTTTGAGATATGG [CACACA_site1168],7.92 ± 0.91

row,Sequence,gcPBM binding intensity (ln)
1,ATCCTTTATAAATAAGTGCATATAAAAAATAATATT [GTGCAC_site9759],10.1 ± 0.3
2,AAGTATTATTTTTATGCATGTGAAGTGCAAAATAAA [TGCATGCA_site198],11 ± 0.43
3,TATATTGCAAAAAGTACACACATAAATAAATACATA [CACACA_site6589],8.2 ± 0.24
4,AAAAAATTAACGAGTGCACACATATTTAGATAAAAT [CACACA_site8958],9.86 ± 0.18
5,TTCCAAGAAATAATAGTGCATTATTCATTTTAATAA,11.5 ± 0.42
6,ACAAAAATAAGCAAATGTACATATGTATAATATATT [XGTACX_site2492],7.77 ± 0.58
7,CAAACCCACCAACACACACACACAAAAATGATTAAA [CACACA_site2432],8.03 ± 0.23
8,TATTTCTTATTACATACACACATATACATAGATGAC [CACACA_site5729],8 ± 0.55
9,TCTTTTACAAAAGCTATAACATTCACCACATTATAA [GTGCAC_negctrl_site133],7.68 ± 0.65
10,GTTAAAATTTGTCAATGTACAGAAATAATAAAAAAA [XGTACX_site1879],7.97 ± 0.62
11,TATTTTTATTATATGGTGCATATATACATACATATA,10.7 ± 0.79
12,AAATACCTGATATATACACACTATGTTTTTCTTTTT [CACACA_site6680],7.77 ± 0.81
13,TATTTAATTATATAAAATTAAATTTTTAATTCTTCC [CACACA_negctrl_site473],7.28 ± 0.53
14,AAATTTAATTTTATATCACACATTAAATTTTAATGG [CACACA_site4251],7.65 ± 0.58
15,TAATATATTATAAACACATGCACATTAATAATAACT [TGCATGCA_site708],8.08 ± 0.58
16,AGGAAAATTATGAATGGTACAGAATATATTAGGAGA [XGTACX_site6282],8.05 ± 0.74
17,CGTTATATCAAAGGAGTGCATTATGAATACGTTTTA [GTGCAC_site9837],11.4 ± 0.65
18,TTTTTTTTTTTTGAAGTGCATTACTTTTTTTGTATT [GTGCAC_site9811],11 ± 0.44
19,CGTTGTAGGGAATGTAGTACAGTTATTATTTTATTA [XGTACX_site2429],7.88 ± 0.24
20,ACATTAAAAAATTGTTTGCACTATATAAAATATTAA [GTGCAC_site9728],9.86 ± 0.28
21,AGTATACATTCATTTTGTACTCAATGATTTGATAAC [XGTACX_site6787],7.63 ± 0.42
22,TTTTTTTTTTTTTTTGCACACTATATTTAATATAAG [CACACA_site2444],9.42 ± 0.21

row,Sequence,gcPBM binding intensity (ln)
1,TATATATATAAATGAATGCACTTTAGAAAAAAGTAC,10.2 ± 0.23
2,GGAAAAAATATATGCACACCCCCCAAAAAAAAAAAA [CACACA_site2222],10.6 ± 0.2
3,ATATATCATAATAAAAGTACTTATATATTTTATATA [XGTACX_site560],7.59 ± 0.33
4,AGTTATAAACATATGTGTACTTATAAAAACATATAG [XGTACX_site3268],7.87 ± 0.47
5,AGAAAAATAAACAAATGTACAAATTATTACTATATA [XGTACX_site1087],7.63 ± 0.34
6,TATATGTGATAACACGCACACAAATGTATATAATTT [CACACA_site2593],8.1 ± 0.28
7,TTCCAAAAAGTTATTACACACATATGTGCACATATA [CACACA_site6465],10 ± 0.4
8,ACCCATTGCTCACGTGCACACATAGAAAAATAATTC [CACACA_site4389],10.7 ± 0.16
9,ATAATTTCATAATACGTGCACATAATATATAAAAAA,11.385 ± 0.007
10,TTTTTTGCTAAGTGTACACAAATGTTTATTAATTTA [CACACA_site5859],8.42 ± 0.27
11,ATACGTATATAATATACATGCATATATAGCACATAC [TGCATGCA_site376],9.11 ± 0.66
12,GAATAAATATTAAATGTGCACTTGAATAGATGTAAA,10.1 ± 0.16
13,TATATATCAATATGCACACACAAGAAGTAATTATAA [CACACA_site7487],8.96 ± 0.22
14,AATTATATAAGCCACGCATGTGTGCATAAAAATACA [TGCATGCA_site114],11.1 ± 0.34
15,AAAATATAATATAATGCACACATAAACAAAAAAAAA [CACACA_site8161],10.9 ± 0.74
16,AAAAGGGAAATAAAATAAAAAAAGAAACATATATAG [CACACA_negctrl_site455],7.72 ± 0.76
17,TTTATTTATCTTTACGCACACACTTGCATGTACAAA [CACACA_site1118],9.455 ± 0.021
18,ATAATTATTCTTATGGTGCACTGAATATACATGTTG [GTGCAC_site9760],11.1 ± 0.47
19,ATATTTCTGTCAAGCACACATAATATTAAAATATGT [CACACA_site4330],7.91 ± 0.49
20,TTTTGTTTCTATATAAGATGGAAATATAAACTTGTA [CACACA_negctrl_site82],7.64 ± 0.47
21,ATGTTAATTAATGAGGTGCATTGAATATTTCAATAA,10.9 ± 0.73
